Assay results published in PubChem BioAssay (NCATS).
Results filed as inconclusive are left out. The source made the active and inactive calls. Calls come from the whole dose curve; as a rule, active = well fitted cell-killing curve with a large enough effect; inconclusive = small, poorly fitted or top-dose-only effect, or effect the other way; inactive = no such curve, though single readings can be large or run the other way.

Experiment: Viability qHTS for spleen associated tyrosine kinase inhibitor (SYKi) naive MV4-11 cells (AID 1963823); note: nearly all actives have a fitted effect of over 40% in size
Details: MV4-11 AML viability, CellTiter-Glo luminescence, 72 h; series mostly up to 45 µM; viability (% of control): at the top concentration
Summary of the method: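 Luminescence from CellTiter-Glo, developed 10 min at room temperature, gave viability of MV4-11 cells never exposed to SYK inhibitor. Cells (500/well) had been incubated with compounds for 72 hr under standard culture conditions.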
Potency is the fitted concentration of half-maximal effect.

Compound | Potency | viability (% of control)
COc1ccccc1C(=O)Nc1cc2c(cc1N1CCNC[C@H]1C)n(C)c(=O)n2C | 5900 nM (active) | 
NC(=O)c1ncn(C2O[C@H](CO)[C@@H](O)[C@H]2O)c1N (stereo partly drawn) |  | 89.1% (inactive)
Nc1ncnc2c1nc(Cl)n2C1O[C@H](CO)[C@@H](O)[C@H]1O (stereo partly drawn) | 366 nM (active) | 
C[C@@H]1N[C@H]2N(C1=O)c1ccccc1[C@@]2(O)C[C@@H]1C(=O)N[C@@H](C)c2nc3ccccc3c(=O)n21 |  | 49% [at 17.3 µM] (inactive)
CN(C/C=C/C#CC(C)(C)C)Cc1cccc2ccccc12 |  | 76.8% (inactive)
Nc1nc2c(nc(Sc3ccc(Cl)cc3)n2[C@@H]2O[C@@H]3COP(=O)(O)O[C@H]3[C@H]2O)c(=O)[nH]1 |  | 105% (inactive)
CC(C)=CCc1ccc(Oc2c(O)cc(C)cc2CO)c(C(=O)O)c1O |  | 61.9% (inactive)
C=C(C)[C@@H]1CCC2=CC(=O)C[C@@H](C)[C@]2(C)C1 |  | 88.9% [at 91.9 µM] (inactive)
CC(=O)NCCc1c[nH]c2ccc(O)cc12 |  | 65.8% (inactive)
N#CC(CCCN1CCN(/N=C/c2cccnc2)CC1)(c1ccccc1)c1ccccc1 | 2060 nM (active) | 
COC(=O)C1C(c2ccc(O)cc2)C(C(=O)O)C1c1ccc(O)cc1 (stereo not drawn) |  | 65.8% (inactive)
CC(CC12CCCN1C(=O)C1CCCN1C2=O)OC(N)=O (stereo not drawn) |  | 77.8% (inactive)
C=CC(C)(O)CC/C=C(/C)C(=O)OC1C(OC2OCC(OC3OC(CO)C(O)C(O)C3O)C(OC3OCC(O)C(OC4OC(C)C(O)C(O)C4O)C3O)C2O)COC(OC(=O)C23CCC(C)(C)CC2C2=CCC4C5(C)CCC(OC6OC(CO)C(OC7OC(CO)C(O)C(OC8OCC(O)C(O)C8O)C7O)C(O)C6O)C(C)(C)C5CCC4(C)C2(C)CC3O)C1O (stereo not drawn) |  | 68.9% [at 4.97 µM] (inactive)
